Screening results (PubChem)
The list is not random: actives were taken first. Their share in the collection is about 9.3%.
FLuc modulator: inhibits or activates purified firefly luciferase, miR-21 counter-screen; Potency, µM (top dose mostly 57.5 µM), inactives show at the top dose activity change, negative = inhibition, actives largely listed as inhibitors; 6.9% of 360,000 active; purified FLuc, Km substrates, luminescence inhibition; P08659;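 further: plate controls were vehicle for no effect and reference inhibitor for full effect; nearly all actives have a fitted effect of over 55% in size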
Target sequence (P08659 whole entry, looked up): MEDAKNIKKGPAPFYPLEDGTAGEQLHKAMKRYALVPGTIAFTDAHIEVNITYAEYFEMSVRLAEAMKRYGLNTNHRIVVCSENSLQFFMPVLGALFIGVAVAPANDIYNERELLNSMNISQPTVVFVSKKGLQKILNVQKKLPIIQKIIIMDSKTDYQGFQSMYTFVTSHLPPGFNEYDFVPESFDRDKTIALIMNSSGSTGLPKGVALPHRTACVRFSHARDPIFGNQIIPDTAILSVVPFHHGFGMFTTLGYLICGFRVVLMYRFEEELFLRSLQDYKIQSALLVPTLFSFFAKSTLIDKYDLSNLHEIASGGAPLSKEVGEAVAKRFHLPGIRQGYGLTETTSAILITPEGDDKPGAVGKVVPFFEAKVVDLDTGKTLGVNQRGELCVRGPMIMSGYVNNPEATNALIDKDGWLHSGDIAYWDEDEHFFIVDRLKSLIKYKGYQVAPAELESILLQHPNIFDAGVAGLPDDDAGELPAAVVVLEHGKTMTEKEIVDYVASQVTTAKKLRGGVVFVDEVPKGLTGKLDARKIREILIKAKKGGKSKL
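Purified P. pyralis luciferase, 10 nM final, with Km-level 10 uM D-luciferin and 10 uM ATP in 50 mM Tris acetate pH 7.5, 10 mM Mg acetate, 0.01% Tween-20, 0.05% BSA; 6-point qHTS titration about 60 µM downward; luminescence read.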
NPC1 prom act: activates the NPC1 promoter; Potency, µM (top dose mostly 9.22 µM), for the others: at the top dose activation, usual class: activators; AID 485313; 2.4% of 320,000 active; Huh7 NPC1 promoter luciferase reporter, 24 h; further: % of control where 0% means no effect; nearly all actives have a fitted effect of over 60% in size
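Stable NPC1-promoter luciferase Huh7 line; cpd (DMSO) 24 h, 37 °C, 5% CO2; Amplite luciferase reagent 10 min RT; luminescence readout. qHTS format.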
ELG1 genotoxic: inducers of genotoxicity in HEK293T ELG1-luciferase cells | Potency, µM (doses to about 46 µM), for the others: at the top dose activity change, positive = activation, actives largely listed as activators | AID 504466 | HEK293T ELG1-luciferase reporter, luminescence, 16 h | 1.3% of 330,000 active; further: % of control where 0% means no effect; nearly all actives have a fitted effect of over 60% in size
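After overnight (16 hr) compound treatment at 37 °C, ELG1-luciferase HEK293T cells were lysed with ONE-Glo; luminescence quantified 30 min later at room temperature.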
ELG1 repair inh: inhibitors of ELG1-dependent DNA repair in HEK293T cells. HEK293T ELG1-luciferase reporter, luminescence, 16 h; DNA damage induced by 5-fluorouridine. Potency, µM (highest dose often 46.1 µM), for the others: at the highest dose activity change, negative = inhibition, hits mostly inhibitors. 2.3% of 330,000 active; further: on the % scale 0 is the no-effect control and ±100 the full control effect; nearly all actives have a fitted effect of over 55% in size
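Quantitative HTS, concentration-response format. 2,000 cells/well co-treated with 5-fluorouridine and compound, 16 hr in 5% CO2 at 37 °C; ONE-Glo luminescence read after 30 min.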
Rab9 promoter act: Rab9 promoter activation | Potency, µM (titrated, usually from 9.22 µM), for inactives: top-dose activation, negative = inhibition, hits mostly activators | 2.8% of 320,000 active | Huh7 Rab9 promoter-luciferase reporter, luminescence, 24 h | AID 485297; further: % of control where 0% means no effect; nearly all actives have a fitted effect of over 60% in size
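Huh7 cells stably carrying a Rab9 promoter-luciferase reporter, 1500 cells per well in OP-MEM I with 10% FBS, treated with compound 24 hours at 37C. Luciferase activity read by luminescence after 10 minutes with Amplite reagent.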
SMN2 splice enh: enhancers of SMN2 splice variant expression. AID 1458. Potency, µM (top dose mostly 46.1 µM), for the others: at the highest dose activity change, positive = activation, hits mostly activators. HEK293 SMN2-luciferase splicing reporter, luminescence, 30-36 h. 2.8% of 210,000 active; further: % of control where 0% means no effect; nearly all actives have a fitted effect of over 55% in size
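HEK293 cells carry an SMN2 minigene-luciferase reporter in which exon 7 inclusion puts luciferase in frame. Cells were seeded at 2000 cells/well, attached for 10-12 hours, then exposed to compounds for 30-36 hours at 37C before ONE-Glo luminescence.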
* = called active by the depositor; ? = inconclusive; . = no result shown; [ ] = another dose, or the depositor's remark. The call rests on the fitted dose curve; in most records, active means well fitted curve in the direction sought with a large enough effect; inconclusive means small, poorly fitted or top-dose-only effect, or another doubt; inactive means no such curve, though single readings can be large; an effect the other way counts as inactive or inconclusive. Potency means the concentration at half of the fitted maximal effect.

SMILES	FLuc modulator	NPC1 prom act	ELG1 genotoxic	ELG1 repair inh	Rab9 promoter act	SMN2 splice enh
CCOc1ccc(/C=C2\CCC(C3CCCC3)C2=O)cc1 (centres undefined)	0.54µM*	3.5µM*	?	?	4µM*	.
COCC(C)n1c(C)cc(C(=O)CSc2nnc(-c3ccco3)o2)c1C (centres undefined)	.	.	-2%	0%	.	.
O=C(O)c1cccc(NC(=O)c2cc3cc(Br)cc(Br)c3oc2=O)c1	12µM*	.	.	.	.	-4%
CCC1CN(C(=O)Nc2cccc(OC)c2)c2ccccc2O1 (centres undefined)	-7%	.	.	.	.	.
Cc1sc(NC(=O)c2ccc(Cl)s2)c(C(N)=O)c1C	2.4µM*	?	1.6µM*	?	?	10µM*
O=C(O)c1ccc(N=Nc2c(O)[nH]c3cc(Cl)ccc23)cc1	0.85µM*	0.32µM*	9.2µM*	?	0.1µM*	.
CCOc1cc(/C=C2\CN(C)C/C(=C\c3ccc(O)c(OCC)c3)C2=O)ccc1O	-17%	-48%	-25%	23µM*	-55%	.
CC1=C(C(=O)OCc2ccc3c(c2)OCO3)C(c2cccc([N+](=O)[O-])c2)NC(=O)N1 (centres undefined)	0%	6%	-10%	7.3µM*	-5%	-15%
Cc1cc(-n2c(C)cc(C(=O)COc3ccc4ccc(=O)oc4c3)c2C)no1	17µM*	-1%	-2%	?	7%	-15%
Cc1ccc(S(=O)(=O)N2CCOCC2)cc1C(=O)Nc1ccc(-c2cn3ccsc3n2)cc1	?	-1%	-9%	18µM*	-3%	-49%
c1csc(CSc2nnc3sc4ccccc4n23)c1	17µM*	?	?	?	3.2µM*	14µM*
COc1ccccc1NC(=O)CCCC(=O)OCC(=O)c1ccc(F)cc1	-16%	-6%	-3%	7%	-6%	.
CCCCn1cc(S(=O)(=O)c2ccc(C)c(C)c2)c(=O)c2cc(F)c(N3CCCC(C)C3)cc21 (centres undefined)	-1%	.	.	.	.	.
Cc1nn(-c2ccccc2)c(N)c1N=O	5%	-4%	7%	0%	-3%	.
COc1ccc(-c2c(C)oc3c(CN4CCN(CCO)CC4)c(O)ccc3c2=O)cc1OC	2%	2%	1%	12%	4%	11%
O=C(N/N=C/c1ccco1)c1cc2ccccc2o1	17µM*	15%	12%	25%	19%	.
O=C(COc1cc(Cl)c(Cl)cc1Cl)Nc1cccc(O)c1	1.1µM*	-1%	?	?	-3%	.
Cc1cccc2cc(CN(Cc3ccco3)C(=O)c3ccncc3)c(=O)[nH]c12	1%	-4%	-18%	11µM*	-6%	-27%
Cc1cc(C)cc(NC(=O)CCCN2C(=O)COc3ccc(C)cc32)c1	-4%	.	.	.	.	-12%
O=C(NCCc1ccc2c(c1)OCCO2)c1ccccc1F	?	?	16%	?	29%	-9%
C/C(=C\C(=O)c1ccccc1)Nc1ccc(O)cc1	4.8µM*	2.5µM*	6.5µM*	?	3.5µM*	.
COc1cccc(C(=O)Nc2ccccc2-c2nc3ccccc3s2)c1	-1%	.	.	.	.	9%
CCc1ccccc1NC(=O)c1cccc(Oc2ccc([N+](=O)[O-])cc2Cl)c1	2%	-9%	-3%	-29%	0%	.
O=C(N/N=C/c1cccc(Oc2ccccc2)c1)c1ccc(O)cc1O	17µM*	1%	1%	11%	13%	.
Cc1ccc2c(c1)COc1c3ccc(C(=O)O)cc3nn1-2	1.3µM*	-22%	-1%	?	?	.
SMILES	FLuc modulator	NPC1 prom act	ELG1 genotoxic	ELG1 repair inh	Rab9 promoter act	SMN2 splice enh
Cc1cccc(Cl)c1NC(=O)N1CCN(c2ccnc3cc(Cl)ccc23)CC1	2%	-8%	-15%	18µM*	-5%	.
COc1ccc(S(=O)(=O)N2CCC(c3nc4ccccc4[nH]3)CC2)cc1	2%	-2%	0%	?	-9%	.
C(=N\Nc1nc2ccccc2[nH]1)/c1ccccc1	11µM*	?	?	?	?	13µM*
COc1cc(C(=O)NCCSc2ccccc2)cc(OC)c1OC	-15%	5%	-1%	-4%	9%	.
COc1ccc(S(=O)(=O)N2CCCC(C(=O)N3CCOCC3)C2)cc1C (centres undefined)	1%	2%	-2%	-2%	-7%	5%
O=C(Nc1ccccc1F)C1(c2ccccc2)CC1(Cl)Cl (centres undefined)	0%	-5%	-1%	-1%	-5%	-11%
Cc1ccccc1OCCOc1cccc(/C=N/NC(=O)Cc2nnc(N)s2)c1	?	1.6µM*	-1%	?	0.45µM*	5µM*
COc1ccc(C(=O)NC(=S)NCc2ccco2)cc1OC	-15%	-4%	0%	-20%	-3%	-8%
Cc1ccc(S(=O)(=O)Nc2ccc3c(c2)OCCO3)cc1C	21µM*	-3%	5%	?	0%	.
COc1ccc(CNC(=O)C/C(C)=N/NC(=O)c2ccccc2OC)cc1	2%	-3%	1%	15%	14%	.
COc1ccc2[nH]c(=O)c(CN(Cc3cccs3)C(=S)Nc3ccccc3)cc2c1	4%	-6%	-6%	?	1%	-2%[1.84 µM]
CC(=O)c1cccc(NS(=O)(=O)c2ccc(NC(=O)N3CCCCC3)cc2)c1	0%	-26%	0%	11%	-24%	.
Cn1nc(C(=O)Nc2ccc3c(c2)OCCO3)cc1C(=O)O	9.5µM*	3%	13%	?	-5%	-1%
CCOC(=O)c1scc(-c2ccc(C)cc2)c1S(=O)(=O)Nc1cc(OC)ccc1OC	0%	.	.	.	.	.
Cc1ccc(-c2cc(C(=O)O)c3ccccc3n2)s1	2.7µM*	29%	?	?	23%	.
CC(C)(C)c1cc(N2CCOCC2)n2ncc(-c3ccc(Cl)cc3)c2n1	?	-4%	1%	?	12%	.
Cc1c(-c2nc(N)nc(Nc3ccc(F)cc3)n2)oc2ccccc12	?	2.2µM*	2.3µM*	?	1.8µM*	16µM*
Cc1ccccc1N=C1Nc2ccccc2CS1	4.8µM*	1.4µM*	?	?	0.63µM*	13µM*
Cc1ccc(Nc2nc(CSc3nnnn3-c3ccccc3)cs2)cc1	17µM*	.	.	.	.	-9%
COc1ccc(C(=O)COC(=O)CNC(=O)C2CCCCC2)c(OC)c1	?	7%	4%	6%	-1%	-19%
Cc1ccc(/C=N/Nc2ncnc3nc[nH]c23)cc1	9.5µM*	2.8µM*	?	?	1.6µM*	.
